The campaign covered roughly 69,000 compounds. About 420 (0.61%) showed an effect of 50% or more. Only a selection was taken, and strong results are over-represented in it overall.

The experiment deals with T1, Histidine--tRNA ligase (Leishmania infantum) (UniProt A4I591).
T1 sequence (whole entry): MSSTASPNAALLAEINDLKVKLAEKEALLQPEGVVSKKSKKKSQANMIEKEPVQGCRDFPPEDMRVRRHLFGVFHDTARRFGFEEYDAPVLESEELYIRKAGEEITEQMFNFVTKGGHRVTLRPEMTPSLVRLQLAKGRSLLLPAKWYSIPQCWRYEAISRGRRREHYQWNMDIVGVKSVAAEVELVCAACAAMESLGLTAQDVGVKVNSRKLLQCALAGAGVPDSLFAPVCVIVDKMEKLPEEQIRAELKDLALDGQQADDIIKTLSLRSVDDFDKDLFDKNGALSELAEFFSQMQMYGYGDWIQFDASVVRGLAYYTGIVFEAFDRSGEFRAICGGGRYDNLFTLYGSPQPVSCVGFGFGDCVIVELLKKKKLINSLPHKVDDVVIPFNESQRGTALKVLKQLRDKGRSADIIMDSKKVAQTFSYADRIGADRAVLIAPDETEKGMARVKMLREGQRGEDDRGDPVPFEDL
Briefly: Leishmania infantum Histidine tRNA synthetase (LdHisRS). The conditions noted are these: 30 µM. It is filed as functional. The arrangement: scale not given: in the data most compounds retested in dose-response had high values.
As to `CC(=O)N1CC[C@@]2(O)CCCC[C@H]2[C@@H]1c1ccccc1`, the Percent Effect was found to be -75.8%. Next, `COCCN1CCN(C(=O)c2ccc(COC)o2)[C@H]2CS(=O)(=O)C[C@H]21`: 21.3%.

Take `O=C(NC[C@H]1CCCC[C@H]1O)c1cccc2[nH]c(-c3ccco3)nc12`: the Percent Effect stood at 29.7%. Next, `Cc1oncc1C(=O)N1CC[C@H]2C[C@H](c3ccncn3)O[C@@H]2C1`: 7.27%; `Cc1nnc(SC2CCN(c3sccc3C#N)C2=O)[nH]1` (stereo not drawn): 12.2%; `Cc1nc(-c2cc(F)c3c(c2)CC(CN)O3)c[nH]1` (stereo not drawn): 26.2%. Next, `Cc1ccc(CN2CCC[C@@H]3CN(C(=O)c4ccco4)C[C@@H]32)o1`: 15.5%; `COc1ccc(F)c(F)c1CN1CC(=O)N(c2ccccc2C)CC1C` (stereo not drawn): 53%. For the compound `COCCC(=O)N1CCN(CC2CC2)c2ccccc21`, the Percent Effect was found to be 26.5%. Next, `O=C(c1ccccc1)N1C[C@@H]2CCCO[C@@H]2[C@H](N2CCOCC2)C1`: 17.5%; `CCN1c2ccc(-c3cncn3CCCn3ccnc3C)cc2CC1C` (stereo not drawn): 48.3%; `Cc1ccc(-c2nc(CC(=O)N3CCN(c4cnccn4)CC3)cs2)o1`: 28.7%. Next, `c1cncc(NCCNC2CCSCC2)c1`: 8.57%; `OC1CCCN(Cc2c(-c3ccco3)[nH]c3ncccc23)C1` (stereo not drawn): 66.7%. For `COCc1nc2cc(NCc3ncc[nH]3)ccc2o1`, the Percent Effect is 38.4%. For the compound `CCCS(=O)(=O)N1C[C@@H](Oc2ccccn2)[C@H]2OCCC[C@H]21`, the Percent Effect is 9.73%. For the compound `CCO[C@@H]1C[C@H]2CN(S(=O)(=O)c3cccs3)CCN2C1`, the Percent Effect was 7.89%. Then `Cc1nc(CCN)cc(N2CCC(O)(c3ccc(Cl)cc3)CC2)n1`, with 52.1%; and `CC(C)Oc1cccc(CN(C)C(=O)Nc2cccn(C)c2=O)c1`, with 13.9%.

On to `COc1cc(CO)c(OC)c2c1OCO2`, for which the Percent Effect was found to be 18.3%.

Consider `Cc1nc(CN(C)C2CCN(Cc3nc4ccccc4n3C)C2)no1` (stereo not drawn), for which the Percent Effect was 10.3%. With `CC(c1ccccc1)N1Cc2nc(N(C)C)ncc2C1=O` (stereo not drawn), the Percent Effect stood at 3.54%. Take `CCC1=N[C@@]2(CC[C@@H]3CN(Cc4ccc(Cl)cc4)C[C@@H]32)C(=O)N1`: the Percent Effect stood at 3.01%.

Regarding `NC(=O)c1cnc2n1CCN(C(=O)c1ccc(-c3cc[nH]n3)cc1)C2`, the Percent Effect was 14.9%. Then `COc1cccn(CC(=O)N(C)CCC2CCOCC2)c1=O`, with 91.2%; and `Cc1nnc(N2CC[C@H]3O[C@H](C(=O)NCc4ccccn4)CC[C@H]32)s1`, with 20%. `C[C@H](NS(C)(=O)=O)C(=O)NCc1cc(-c2ccco2)n[nH]1`: the Percent Effect came out at 51.4%.

Consider `c1cnc(N2CCO[C@H]3CN(CC4CCCC4)C[C@H]32)cn1`, for which the Percent Effect is 9.91%. Then `Cc1nc(-c2ccco2)ccc1C(=O)N1CCn2c(C)nnc2C1`, with 25.4%; and `CN(CC1CCCCO1)c1nc(-c2cccnc2)nc2c1CCNC2` (stereo not drawn), with 9.95%.

Turning to `Cc1nn(C)c(C)c1CCn1cncc1-c1ccc2c(c1)CC(C)N2C` (stereo not drawn), the Percent Effect was determined as 53.7%. Then `CS(=O)(=O)CCOCCNc1cncc(Br)c1`, with 53.2%.

Turning to `CCS(=O)(=O)N1C[C@H]2CN(Cc3cccnc3)C(=O)[C@H]2C1`, the Percent Effect is 0%. On to `CC(C)c1cc(NC(=O)CN2CCc3nn(C)c(=O)cc3C2)on1`, for which the Percent Effect amounted to 78.8%. Then `O=C(c1ccc[nH]1)N1C[C@H]2CC[C@@H]1CN(c1ncccn1)C2`, with 21.7%; and `Cc1ccnc(C(=O)N2C[C@@H]3CN(S(C)(=O)=O)CCO[C@@H]3C2)c1`, with 8.77%; and `CS(=O)(=O)N1C[C@@H]2CC[C@H](C1)N(C(=O)CCc1n[nH]c3c1CCCC3)C2`, with 14.5%.

`CCc1ccc2c(C3CN(C(C)=O)C3)ncn2c1`: the Percent Effect was 17.6%. Then `Cc1cc(C)n(C2CN(CC(=O)N(C)Cc3ccsc3)C2)n1`, with 43.8%. For the compound `Cc1ccc(CN2Cc3ccccc3O[C@]3(CC[C@H](CO)CC3)C2)s1`, the Percent Effect came out at 16.5%. Then `CCNC(=O)CN1CCN(c2cc(C)nc(-c3ccncc3)n2)CC1`, with 30.1%; and `O=C(NCc1ccoc1)Nc1ccc(CN2CCOC2=O)cc1`, with 2.88%. As to `COc1ccccc1C1(CNc2nnc(C)c(C)c2C#N)CCOCC1`, the Percent Effect was 37%. Next, `CCc1cc(C(C)Nc2nc(-c3cccnc3)nc3c2CNC3)on1` (stereo not drawn): 17.1%; `C[C@H](NS(C)(=O)=O)C(=O)NCc1cc(-c2ccco2)n(CC(F)(F)F)n1`: -80%. Then `CCCN(CCC)C(=O)c1cnn(C)c1C`, with -4%. Then `COc1cccc(C2CC(=O)Nc3nc(N4CCOCC4)sc32)c1OC` (stereo not drawn), with 111%. Take `CN1C(=O)[C@H]2CC[C@@H]1CN(C(=O)c1nnc3n1CCCCC3)C2`: the Percent Effect worked out at 17.8%. Next, `O=C1CC(c2ccc(C(=O)O)cc2)c2ncn(-c3cccc(F)c3)c2N1` (stereo not drawn): 46.6%; `CCC(C)C(=O)Nc1ccc2oc(=O)n(CCN(C)C)c2c1` (stereo not drawn): 27.7%. Next, `CC(=O)NCC1CCN(c2cc(C)nc(-c3ccncc3)n2)CC1`: 59.8%. Next, `c1cnnc(N2CCCC(NCc3nc(-c4cccs4)no3)C2)c1` (stereo not drawn): 24.7%.

With `COc1ccc(NCc2ccccc2N2CCN(C(C)=O)CC2)cn1`, the Percent Effect stood at 24.7%.

For the origin of these results see ChEMBL document CHEMBL3988442, “University of Dundee, Small-Polar-MMV Screening Library” (2021).
